Compound activity as filed in PubChem.
Autofluor counter – compound fluorescence in toxin protease inhibitor counterscreen | compound autofluorescence counterscreen, microsphere flow cytometry; active compounds read high | hit rate 3.1% among 360,000 | fluorescence intensity (no concentration beside the values) | AID 624483; in the data active = fluorescence intensity above about 16000; inconclusive = no clear call, values can overlap the other calls
BoNT A protease – BoNT/A light chain protease inhibitors, primary screen, biochemical, flow cytometry, MLPCN library. Botulinum neurotoxin type A light chain protease (Clostridium botulinum A str. ATCC 3502). multiplex microsphere protease substrate cleavage. inhibition, % at 10 µM. hit rate 0.17% among 360,000. AID 588499, 2011
TcdB inh – TcdB glycohydrolase inhibitors, primary screen, biochemical, single point, plate reader; Toxin B (Clostridioides difficile), P18177; TcdB glycohydrolase enzymatic assay; inhibition, % at 9.99 µM; hit rate 0.24% among 350,000; AID 652162, 2013; in the data active = inhibition above about 10%
Anthrax LF inh2 – Bacillus anthracis LF protease inhibitors, primary screen, biochemical, multiplex microsphere, MLPCN library. Lethal factor (Bacillus anthracis), P15917. multiplex microsphere protease cleavage assay. inhibition, % at 10 µM. hit rate 0.12% among 360,000
Target sequence (P15917 whole entry, looked up): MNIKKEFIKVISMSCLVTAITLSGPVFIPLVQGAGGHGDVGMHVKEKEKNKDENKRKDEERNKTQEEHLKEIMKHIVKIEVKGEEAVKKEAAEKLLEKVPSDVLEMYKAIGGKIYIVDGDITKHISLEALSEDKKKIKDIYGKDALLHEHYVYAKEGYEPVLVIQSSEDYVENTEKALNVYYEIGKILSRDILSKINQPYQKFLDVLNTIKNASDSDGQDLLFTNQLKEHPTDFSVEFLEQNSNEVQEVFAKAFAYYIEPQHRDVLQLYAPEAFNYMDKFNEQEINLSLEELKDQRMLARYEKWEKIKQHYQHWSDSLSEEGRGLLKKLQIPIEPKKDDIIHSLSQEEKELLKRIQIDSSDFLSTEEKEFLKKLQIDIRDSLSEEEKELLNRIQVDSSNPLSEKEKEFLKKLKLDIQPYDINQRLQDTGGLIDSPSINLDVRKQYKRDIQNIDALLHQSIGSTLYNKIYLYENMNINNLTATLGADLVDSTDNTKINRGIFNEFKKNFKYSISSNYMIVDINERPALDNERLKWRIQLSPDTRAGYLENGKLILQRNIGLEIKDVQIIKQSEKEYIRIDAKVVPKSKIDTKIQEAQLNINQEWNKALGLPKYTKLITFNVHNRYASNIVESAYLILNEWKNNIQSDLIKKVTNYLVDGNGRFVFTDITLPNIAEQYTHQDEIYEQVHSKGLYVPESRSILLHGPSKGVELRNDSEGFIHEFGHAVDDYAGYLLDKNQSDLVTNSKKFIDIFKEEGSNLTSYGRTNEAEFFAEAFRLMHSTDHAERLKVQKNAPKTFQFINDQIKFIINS
BoNT F protease – BoNT/F light chain protease inhibitors, primary screen, biochemical, flow cytometry, MLPCN library; Multiplex microsphere protease cleavage assay; AID 588497, 2011; Botulinum neurotoxin type F light chain protease (Clostridium botulinum); inhibition, % at 10 µM; hit rate 0.22% among 360,000; in the data active = inhibition above about 35%, passing the limit was not always enough; inconclusive = no clear call, values can overlap the other calls
Hits are given with their value; n = inactive; u = inconclusive; x = no result given. The full list was thinned out, with hits kept by preference. Cut-off read from the data, not from the text of the source, unless noted: active = inhibition above about 30%; inconclusive = no clear call, values can overlap the other calls; inactive = below that.

SMILES	Autofluor counter	BoNT A protease	TcdB inh	Anthrax LF inh2	BoNT F protease
COc1ccc(N2C(=O)C(CC(=O)O)S/C2=N\N=C\c2cccs2)cc1 (stereo unspecified)	n	n	n	n	43
CCOc1ccc(NC(=S)Nc2cc(-c3ccccc3)[nH]n2)cc1	19137	n	x	n	n
O=C(N[C@@H]1CC[C@H](CCn2cc(C3CCCCC3)nn2)O[C@@H]1CO)c1cccnc1	x	x	n	x	x
COc1ccc(CC(=O)NCc2cccs2)cc1OC	n	n	x	n	n
Cc1cc(C)c(C#N)c(SCC(=O)NC(C)(C)C)n1	n	n	n	n	n
COCC(=O)N1C[C@H](C)[C@H](OC)CN(C)C(=O)c2cc(NC(=O)C3CCC3)ccc2OC[C@@H]1C	x	x	n	x	x
COc1ccc(C(=O)OCC(N)=O)cc1[N+](=O)[O-]	n	n	n	n	n
COc1cccc(NC(=O)N2CCN(c3nc(-c4cccc(OC)c4)cs3)CC2)c1	n	n	n	n	n
CCc1c(C)c2ccc(OCC(N)=O)cc2oc1=O	24076	n	x	n	n
CCCCc1ccc(CC(=O)O)cc1	n	n	x	n	n
C[C@H]1CN([C@@H](C)CO)C(=O)c2cccc(NC(=O)Nc3ccc(F)cc3)c2O[C@@H]1CN(C)C(=O)NC1CCCCC1	x	x	n	x	x
Cc1cc(S(=O)(=O)NCC(C)C)ccc1OCC(=O)NCc1ccccn1	21787	n	x	n	n
CCCNC(=O)N[C@@H]1CC[C@H](CC(=O)NC2CCCCC2)O[C@H]1CO	x	x	n	x	x
O=C(O)c1cc(N/N=C/c2ccc3c(c2)OCCO3)ccc1Cl	n	n	n	n	38
COC(=O)/C=C(\C)NC(=O)c1cccs1	18031	n	x	n	n
CCc1c(C(=O)NCc2ccc3c(c2)OCO3)[nH]c(C)c1C(C)=O	17026	n	x	n	n
C[C@H](CO)N1C[C@H](C)[C@@H](CN(C)C(=O)c2ccc(F)cc2)Oc2cc(C3=CCCC3)ccc2S1(=O)=O	x	x	n	x	x
COc1ccc(CC(C)N2CCN(Cc3ccccc3)CC2)c(OC)c1 (stereo unspecified)	18004	n	n	n	n
Cc1ccc(COc2ccsc2-c2n[nH]c(=S)n2C)cc1	22046	n	x	n	n
C[C@@H]1CN([C@@H](C)CO)C(=O)c2cc(NC(=O)NC3CCCCC3)ccc2O[C@H]1CN(C)Cc1ccc2c(c1)OCO2	x	x	n	x	x
CCC(C)NC(=O)c1cnn2c1NC(c1ccc3c(c1)OCO3)CC2C(F)(F)F (stereo unspecified)	19687	n	x	n	n
FC(F)(F)c1cnc(Sc2nnc(-c3cccs3)n2CC2CCCO2)c(Cl)c1 (stereo unspecified)	20185	n	x	n	n
C[C@@H]1CCCCO[C@@H](CN(C)CC2CCCCC2)[C@H](C)CN([C@H](C)CO)C(=O)c2cc(NC(=O)c3ccccc3)ccc2O1	x	x	n	x	x
C=CCOc1nc2c(c(=O)n(C)c(=O)n2C)n1Cc1ccccc1Cl	20534	n	x	n	n
COc1ccc(-c2nc(C#N)c(N3CCc4ccccc4C3)o2)cc1OC	17078	n	x	n	n
SMILES	Autofluor counter	BoNT A protease	TcdB inh	Anthrax LF inh2	BoNT F protease
O=C1O[C@@H](c2ccccc2)[C@@H](c2ccccc2)N2[C@@H](c3ccc(OCCO)cc3)[C@]3(C(=O)Nc4ccc(C#CC5=CCCCC5)cc43)[C@@H](C(=O)N3CCCCCCC3)[C@H]12	x	x	n	x	x
Cc1nn(CCC(=O)NNC(=S)Nc2ccccc2)c(C)c1Br	n	n	n	n	n
Cc1cc(/C(=N/O)C(C)(C)NO)ccc1Cl	22038	n	x	n	n
O=C(O)CSc1nnc(-c2ccc3c(c2)OCO3)o1	16221	n	x	n	n
C[C@@H]1CCCCO[C@H](CN(C)S(=O)(=O)c2cn(C)cn2)[C@H](C)CN([C@@H](C)CO)C(=O)c2cc(NS(=O)(=O)c3cccs3)ccc2O1	x	x	n	x	x
CCCCNC(=O)C1CCN(C(=O)Nc2ccc(C)cc2)CC1	n	n	x	n	n
O=C(CNC(=O)c1ccco1)OCC(=O)c1ccc2c(c1)CCCC2	17018	n	x	n	n
O=C(CCNC(=O)c1ccc(Br)o1)NCc1ccc(Cl)cc1	20990	n	n	n	n
O=C(COc1ccc(F)cc1)NCC1CCCO1 (stereo unspecified)	24747	u	x	n	n
CC(=O)Nc1c(O)nc(SCC(=O)Nc2sc3c(c2C#N)CCCCCC3)[nH]c1=O	19485	n	x	n	n
COC(=O)c1ccccc1NC(=O)COC(=O)CSCC(=O)N1CCOCC1	23481	n	x	n	n
COc1cccc(C(=O)Nc2ccc3c(c2)OC[C@@H](C)N(C(C)=O)C[C@@H](C)[C@H](OC)CN(C)C3=O)c1	x	x	n	x	x
Cc1ccc(NC(=O)CN2CCN(C(=O)C3CCCO3)CC2)c(C)c1 (stereo unspecified)	n	n	n	n	n
COc1c2ccoc2c(OCC=C(C)C)c2oc(=O)ccc12	n	n	n	n	n
O=C(O/N=C1/CCCc2occc21)c1ccc(F)cc1	n	n	n	n	n
